Test results reported in PubChem BioAssay.
Activity calls are given as the source filed them.

Assays:
[1] = tested on: PRMT1 (protein arginine N-methyltransferase 1); assay: PRMT1 binders on small-molecule microarrays, primary screen, biochemical, small-molecule microarray, 635 nm fluorescence (AID 1088); conditions: small-molecule microarray binding, higher = more signal;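 also: binding of Prmt1 protein to compounds spotted on small-molecule microarray slides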
[2] = yeast growth modulation, basal conditions, primary screen, YJM789 clinical isolate, OD600, 24 h (AID 1089);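 also: growth of clinical yeast isolate S. cerevisiae YJM 789 seeded 1000 cells per well; test concentration not given here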; conditions: S. cerevisiae YJM789 growth, higher = more signal, called active from +8 up or from −8 down
[3] = fission yeast growth modulation, primary screen, strain 972, OD600, 24 h, no modulator (AID 1090);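 also: basal condition with compound alone and no growth modifier present; test concentration not given here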; conditions: S. pombe 972 growth, higher = more signal, called active from +8 up or from −8 down
[4] = S. cerevisiae growth modulation with rapamycin, primary screen, strain BY4716, OD600, 96 h (AID 1091); conditions: higher = more signal, called active from +8 up or from −8 down; also: test concentration not given here
[5] = molecular target: Torsin-1A-interacting protein 2 (Homo sapiens) (UniProt Q8NFQ8); assay: LULL1 binders on small-molecule microarray, primary screen, cell lysate, human LULL1 lysate, 635/667 nm fluorescence (AID 1092); conditions: hLULL1 lysate binding, 635 nm fluorescence, higher = more signal;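 also: probe is lysate of COS7 cells overexpressing human LULL1; score merges per-feature 667 nm fluorescence with signal-to-noise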
[6] = E. coli growth modulation, two-sided OD650, primary screen, E. coli filamentation project, strain DRC41, 24 h (AID 1093); conditions: OD650, 24 h, higher = more signal, called active from +8 up or from −8 down;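 also: MC1000 strain lacking acrAB efflux and sulA so SOS filamentation is blocked; test concentration not given here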
[7] = small-molecule microarray binders of probe aLefty2, primary screen, biochemical, biotinylated probe, 635/667 nm fluorescence (AID 1094); conditions: higher = more signal;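 also: score merges spot fluorescence near 667 nm with spot signal-to-noise ratio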
[8] = tested on: Noggin (protein binding on small-molecule microarray); assay: Noggin binders on small-molecule microarray, primary screen, biochemical, 635/667 nm fluorescence (AID 1095); conditions: 635 nm fluorescence, higher = more signal;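 also: score merges 667 nm feature fluorescence with signal to noise over triplicate slides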
[9] = molecular target: Neurogenic locus notch homolog protein 3 (Homo sapiens) (UniProt Q9UM47); assay: NOTCH3 binders on small-molecule microarray, primary screen, biochemical, 635/667 nm fluorescence (AID 1096); conditions: NOTCH3 binding, 635 nm fluorescence, higher = more signal
[10] = small-molecule microarray binders of probe aEGFR, primary screen, biochemical, biotinylated probe, 635/667 nm fluorescence (AID 1097); conditions: higher = more signal;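 also: probe is a biotinylated anti-EGFR antibody binding compounds printed on slides; score combines fluorescence near 667 nm and signal to noise of each spot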
[11] = tested on: Plasmodium falciparum Sir2 (PF13_0152, Sir2A); assay: pfSir2 binders on small-molecule microarrays, primary screen, biochemical, small-molecule microarray, 635 nm fluorescence (AID 1098); conditions: small-molecule microarray binding, fluorescence 635 nm; higher = more signal;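 also: score merges spot fluorescence intensity with its signal-to-noise ratio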
[12] = small-molecule microarray binders of probe aDKK1, primary screen, biochemical, biotinylated probe, 635/667 nm fluorescence (AID 1099); conditions: higher = more signal;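 also: score merges 667nm spot fluorescence with signal to noise across triplicate slides; reference of the scale not given here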
[13] = small-molecule microarray binders of probe aCHRDL2, primary screen, biochemical, biotinylated probe, 635/667 nm fluorescence (AID 1100); conditions: higher = more signal
[14] = splicing luciferase reporter signal modulators, primary screen, spliceosome inhibition project, cell-based, HEK293, splice +/- reporter (AID 1101); conditions: luminescence, 24 h, higher = more signal, called active from +8 up or from −8 down;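 also: HEK293 cells carrying a splicing-competent luciferase reporter gene; test concentration not given here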
[15] = molecular target: Fibroblast growth factor 10 (Homo sapiens) (UniProt O15520); assay: FGF10 binders on small-molecule microarrays, primary screen, biochemical, small-molecule microarray, 635 nm fluorescence (AID 1102); conditions: FGF10 binding, fluorescence 635 nm, higher = more signal
[16] = tested on: glycogen synthase kinase-3 (GSK3A per assay name; protocol says GSK3B); assay: GSK3 binders on small-molecule microarrays, primary screen, biochemical, small-molecule microarray, 635 nm fluorescence, GSK3A (AID 1103); conditions: small-molecule microarray binding, fluorescence 635 nm; higher = more signal; also: the record names both GSK3A and GSK3B
[17] = molecular target: Epidermal growth factor receptor (Homo sapiens) (UniProt P00533); assay: EGFR binders on small-molecule microarrays, primary screen, biochemical, small-molecule microarray, 635 nm fluorescence (AID 1104); conditions: EGFR binding, higher = more signal;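 also: score merges 667 nm emission intensity with spot signal to noise over triplicate slides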
[18] = molecular target: Follistatin-related protein 3 (Homo sapiens) (UniProt O95633); assay: FSTL3 binders on small-molecule microarrays, primary screen, biochemical, small-molecule microarray, 635 nm fluorescence (AID 1105); conditions: FSTL3 binding, higher = more signal;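 also: score merges emission near 667 nm and signal to noise per printed spot across three slides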
[19] = molecular target: Dickkopf-related protein 1 (Homo sapiens) (UniProt O94907); assay: DKK1 binders on small-molecule microarrays, primary screen, biochemical, small-molecule microarray, 635 nm fluorescence scan (AID 1106); conditions: DKK1 binding, higher = more signal;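 also: score merges emission near 667 nm with signal to noise over three replicate slides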
[20] = tested on: Inhibin beta A chain (activin A); assay: INHBA (activin A) binders on microarrays, primary screen, biochemical, small-molecule microarray, 635 nm fluorescence scan (AID 1107); conditions: small-molecule microarray binding, higher = more signal;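 also: mouse activin A protein probed at 4.33 µg/mL on printed slides; score merges bound-protein fluorescence near 667 nm with spot signal-to-noise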

Sequence of Neurogenic locus notch homolog protein 3 (Homo sapiens) (Q9UM47 whole entry, looked up): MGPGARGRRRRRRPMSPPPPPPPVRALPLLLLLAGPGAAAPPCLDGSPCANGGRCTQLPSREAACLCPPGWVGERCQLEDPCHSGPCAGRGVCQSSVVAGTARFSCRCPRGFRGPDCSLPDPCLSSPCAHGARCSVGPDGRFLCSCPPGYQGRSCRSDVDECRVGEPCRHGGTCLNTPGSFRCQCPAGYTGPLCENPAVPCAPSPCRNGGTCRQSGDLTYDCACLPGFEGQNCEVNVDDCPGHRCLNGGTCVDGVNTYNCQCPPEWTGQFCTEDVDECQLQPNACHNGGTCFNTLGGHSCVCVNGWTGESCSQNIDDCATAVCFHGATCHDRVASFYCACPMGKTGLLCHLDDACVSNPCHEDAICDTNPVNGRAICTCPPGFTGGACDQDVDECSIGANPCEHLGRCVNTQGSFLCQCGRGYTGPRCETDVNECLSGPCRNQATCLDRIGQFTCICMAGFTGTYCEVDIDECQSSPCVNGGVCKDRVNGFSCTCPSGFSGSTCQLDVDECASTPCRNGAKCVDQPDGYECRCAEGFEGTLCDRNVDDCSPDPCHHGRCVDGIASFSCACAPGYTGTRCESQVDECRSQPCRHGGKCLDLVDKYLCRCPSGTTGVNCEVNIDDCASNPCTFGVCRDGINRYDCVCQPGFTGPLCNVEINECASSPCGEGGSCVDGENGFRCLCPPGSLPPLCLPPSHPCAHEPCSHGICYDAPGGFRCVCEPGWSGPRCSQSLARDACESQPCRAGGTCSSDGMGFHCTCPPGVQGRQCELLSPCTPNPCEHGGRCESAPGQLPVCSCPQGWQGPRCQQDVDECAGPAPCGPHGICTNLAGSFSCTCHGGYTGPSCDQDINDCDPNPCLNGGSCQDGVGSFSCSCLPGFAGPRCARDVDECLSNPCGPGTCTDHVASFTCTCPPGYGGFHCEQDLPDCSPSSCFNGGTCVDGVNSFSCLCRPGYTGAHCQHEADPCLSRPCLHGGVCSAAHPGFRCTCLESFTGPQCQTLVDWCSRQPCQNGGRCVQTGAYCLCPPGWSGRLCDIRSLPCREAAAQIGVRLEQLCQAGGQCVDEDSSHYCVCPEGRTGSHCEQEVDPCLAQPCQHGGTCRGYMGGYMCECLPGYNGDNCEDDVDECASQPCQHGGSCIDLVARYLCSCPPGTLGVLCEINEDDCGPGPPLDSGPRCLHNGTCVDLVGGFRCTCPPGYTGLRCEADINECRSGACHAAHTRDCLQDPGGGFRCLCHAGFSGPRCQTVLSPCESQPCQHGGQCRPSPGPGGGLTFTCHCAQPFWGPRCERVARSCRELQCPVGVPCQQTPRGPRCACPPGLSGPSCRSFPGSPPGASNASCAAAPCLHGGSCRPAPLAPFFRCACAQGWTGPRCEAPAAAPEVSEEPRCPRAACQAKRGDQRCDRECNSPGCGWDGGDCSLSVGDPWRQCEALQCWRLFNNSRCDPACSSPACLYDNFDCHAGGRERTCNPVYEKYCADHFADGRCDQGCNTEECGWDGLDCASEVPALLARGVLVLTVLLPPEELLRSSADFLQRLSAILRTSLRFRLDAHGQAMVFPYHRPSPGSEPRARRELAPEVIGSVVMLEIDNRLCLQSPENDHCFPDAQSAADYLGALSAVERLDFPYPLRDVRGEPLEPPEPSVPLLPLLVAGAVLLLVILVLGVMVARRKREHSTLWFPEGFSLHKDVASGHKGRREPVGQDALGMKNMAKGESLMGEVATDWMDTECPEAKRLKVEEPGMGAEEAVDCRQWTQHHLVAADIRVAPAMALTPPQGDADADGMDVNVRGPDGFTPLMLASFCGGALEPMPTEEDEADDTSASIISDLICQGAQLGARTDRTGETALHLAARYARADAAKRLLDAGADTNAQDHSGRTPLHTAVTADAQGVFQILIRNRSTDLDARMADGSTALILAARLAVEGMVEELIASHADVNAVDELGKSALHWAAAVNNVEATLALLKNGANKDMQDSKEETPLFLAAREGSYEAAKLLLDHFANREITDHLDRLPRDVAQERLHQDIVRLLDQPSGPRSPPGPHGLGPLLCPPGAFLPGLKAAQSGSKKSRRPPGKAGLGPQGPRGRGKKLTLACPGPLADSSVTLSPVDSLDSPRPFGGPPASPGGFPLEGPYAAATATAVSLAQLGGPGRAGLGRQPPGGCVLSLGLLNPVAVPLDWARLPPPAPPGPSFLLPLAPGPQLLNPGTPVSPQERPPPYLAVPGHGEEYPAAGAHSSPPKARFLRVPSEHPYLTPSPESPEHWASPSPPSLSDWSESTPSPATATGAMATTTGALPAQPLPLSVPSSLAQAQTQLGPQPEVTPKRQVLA
Sequence of Torsin-1A-interacting protein 2 (Homo sapiens) (Q8NFQ8 whole entry, looked up): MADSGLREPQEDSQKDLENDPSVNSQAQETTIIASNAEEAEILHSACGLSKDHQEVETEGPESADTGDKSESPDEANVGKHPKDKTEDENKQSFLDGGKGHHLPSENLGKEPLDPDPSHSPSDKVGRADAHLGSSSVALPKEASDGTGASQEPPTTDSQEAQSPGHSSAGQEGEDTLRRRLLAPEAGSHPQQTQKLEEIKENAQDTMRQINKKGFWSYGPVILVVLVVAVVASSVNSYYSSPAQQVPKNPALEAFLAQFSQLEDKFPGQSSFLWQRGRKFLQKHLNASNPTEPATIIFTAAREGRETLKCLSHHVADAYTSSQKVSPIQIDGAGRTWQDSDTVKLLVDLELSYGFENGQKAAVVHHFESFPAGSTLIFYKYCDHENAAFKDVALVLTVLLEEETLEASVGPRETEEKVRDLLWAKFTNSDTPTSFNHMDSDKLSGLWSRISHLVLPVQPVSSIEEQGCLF
Sequence of Follistatin-related protein 3 (Homo sapiens) (O95633 whole entry, looked up): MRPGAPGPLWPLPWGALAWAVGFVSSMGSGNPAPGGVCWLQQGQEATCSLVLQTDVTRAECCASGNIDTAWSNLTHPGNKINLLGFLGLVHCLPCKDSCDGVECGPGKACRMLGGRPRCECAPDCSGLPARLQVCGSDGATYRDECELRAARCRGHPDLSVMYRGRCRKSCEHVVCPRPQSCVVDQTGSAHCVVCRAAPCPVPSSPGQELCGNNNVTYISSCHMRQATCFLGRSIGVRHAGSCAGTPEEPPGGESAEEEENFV
Sequence of Epidermal growth factor receptor (Homo sapiens) (P00533 whole entry, looked up): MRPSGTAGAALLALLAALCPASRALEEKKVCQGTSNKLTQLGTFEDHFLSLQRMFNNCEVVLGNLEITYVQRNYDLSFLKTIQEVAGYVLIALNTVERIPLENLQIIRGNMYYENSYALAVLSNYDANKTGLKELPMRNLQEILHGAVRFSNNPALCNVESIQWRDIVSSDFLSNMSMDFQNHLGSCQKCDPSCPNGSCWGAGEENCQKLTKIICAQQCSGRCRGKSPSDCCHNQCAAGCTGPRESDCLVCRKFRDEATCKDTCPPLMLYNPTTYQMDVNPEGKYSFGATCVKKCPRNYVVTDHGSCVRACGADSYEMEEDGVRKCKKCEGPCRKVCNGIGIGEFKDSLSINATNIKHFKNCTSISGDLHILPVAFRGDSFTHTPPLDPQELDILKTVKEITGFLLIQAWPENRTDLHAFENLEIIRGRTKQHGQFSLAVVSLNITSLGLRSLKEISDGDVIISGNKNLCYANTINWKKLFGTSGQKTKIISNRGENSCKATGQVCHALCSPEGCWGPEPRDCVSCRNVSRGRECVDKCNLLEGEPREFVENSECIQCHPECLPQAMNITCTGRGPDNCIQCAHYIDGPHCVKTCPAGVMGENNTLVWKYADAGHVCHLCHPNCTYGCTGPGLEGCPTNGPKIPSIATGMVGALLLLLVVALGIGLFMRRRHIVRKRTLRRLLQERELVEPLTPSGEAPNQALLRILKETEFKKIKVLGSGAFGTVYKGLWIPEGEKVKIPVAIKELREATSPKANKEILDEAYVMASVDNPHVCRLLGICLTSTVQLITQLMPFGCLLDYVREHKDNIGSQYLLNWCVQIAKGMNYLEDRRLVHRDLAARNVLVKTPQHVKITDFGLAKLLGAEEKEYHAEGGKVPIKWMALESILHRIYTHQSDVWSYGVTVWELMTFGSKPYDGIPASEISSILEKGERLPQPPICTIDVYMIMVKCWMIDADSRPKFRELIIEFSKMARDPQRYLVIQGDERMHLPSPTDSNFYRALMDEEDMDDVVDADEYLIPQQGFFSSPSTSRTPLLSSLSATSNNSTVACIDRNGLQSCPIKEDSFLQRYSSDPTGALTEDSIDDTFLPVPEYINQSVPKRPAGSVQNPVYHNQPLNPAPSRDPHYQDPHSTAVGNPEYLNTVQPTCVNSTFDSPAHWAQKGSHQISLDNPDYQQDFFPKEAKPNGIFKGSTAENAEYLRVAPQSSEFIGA
Sequence of Fibroblast growth factor 10 (Homo sapiens) (O15520 whole entry, looked up): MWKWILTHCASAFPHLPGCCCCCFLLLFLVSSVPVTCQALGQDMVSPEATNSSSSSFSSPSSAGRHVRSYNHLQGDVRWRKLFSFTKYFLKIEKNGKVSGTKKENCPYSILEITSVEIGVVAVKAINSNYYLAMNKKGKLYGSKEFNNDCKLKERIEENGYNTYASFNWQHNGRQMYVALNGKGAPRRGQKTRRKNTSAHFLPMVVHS
Sequence of Dickkopf-related protein 1 (Homo sapiens) (O94907 whole entry, looked up): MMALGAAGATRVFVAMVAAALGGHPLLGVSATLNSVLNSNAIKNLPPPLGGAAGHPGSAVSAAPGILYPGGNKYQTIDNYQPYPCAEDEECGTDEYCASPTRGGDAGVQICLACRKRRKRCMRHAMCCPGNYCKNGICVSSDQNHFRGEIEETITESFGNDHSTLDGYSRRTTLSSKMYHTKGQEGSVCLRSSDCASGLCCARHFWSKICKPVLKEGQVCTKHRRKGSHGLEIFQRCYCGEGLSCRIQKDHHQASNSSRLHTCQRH

CC(C)C(=C=CC[C@H](O)c1ccccc1OCCO)C[C@H](O)COCc1ccccc1
composite z-score [1]: 0.251 | z-score [2]: -0.024 (inactive) | z-score [3]: -1.26 (inactive) | z-score [4]: -0.501 (inactive) | composite z-score [5]: 2.8 | z-score [6]: -0.0543 (inactive) | composite z-score [7]: -0.187 | composite z-score [8]: -0.0604 | composite z-score [9]: -0.287 | composite z-score [10]: -0.13 | composite z-score [11]: 1.63 | composite z-score [12]: -0.293 | composite z-score [13]: -0.0177 | z-score [14]: -0.114 (inactive) | composite z-score [15]: 0.444 | composite z-score [16]: -0.409 | composite z-score [17]: -0.593 | composite z-score [18]: -0.428 | composite z-score [19]: -0.42 | composite z-score [20]: 0.482

COc1ccc(C(O)C2C=CC3C(=O)N(c4ccccc4)C(=O)C3N2Nc2ccc([N+](=O)[O-])cc2)c2ccccc12 (stereo not given)
composite z-score [1]: 1.53 | z-score [2]: -0.861 (inactive) | z-score [3]: 1.68 (inactive) | z-score [4]: 2.3 (inactive) | composite z-score [5]: 3.38 | z-score [6]: -0.824 (inactive) | composite z-score [7]: 0.0798 | composite z-score [8]: -0.268 | composite z-score [9]: 1.07 | composite z-score [10]: -0.0076 | composite z-score [11]: 1.2 | composite z-score [12]: 0.662 | composite z-score [13]: 0.88 | z-score [14]: -0.707 (inactive) | composite z-score [15]: 0.981 | composite z-score [16]: 1.32 | composite z-score [17]: 0.385 | composite z-score [18]: 1 | composite z-score [19]: 0.226 | composite z-score [20]: 0.642

COc1ccc(C(=O)Nc2ccc3c(c2)[C@@]2(O[C@H](CCO)[C@@H]([Si](C)(C)c4ccc(OC)cc4)[C@@H]2C)C(=O)N3Cc2ccccc2)cc1
composite z-score [1]: 1.28 | z-score [2]: -0.0565 (inactive) | z-score [3]: -4.96 (inactive) | z-score [4]: 2.7 (inactive) | composite z-score [5]: 1.94 | z-score [6]: 0.629 (inactive) | composite z-score [7]: -0.0124 | composite z-score [8]: 1.32 | composite z-score [9]: 0.742 | composite z-score [10]: -0.0828 | composite z-score [11]: 0.578 | composite z-score [12]: -0.267 | composite z-score [13]: 0.546 | z-score [14]: -4.86 (inactive) | composite z-score [15]: 0.517 | composite z-score [16]: 0.369 | composite z-score [17]: 0.252 | composite z-score [18]: 0.527 | composite z-score [19]: 0.27 | composite z-score [20]: 1.17

CC(C)(C)N1CC=CC23O[C@@H]4C=CCOC(=O)[C@@H]4[C@H]2C(=O)N(CCO)[C@@H]3C1=O (stereo not given in full)
composite z-score [1]: 0.717 | z-score [2]: 0.573 (inactive) | z-score [3]: -0.0445 (inactive) | z-score [4]: 0.514 (inactive) | composite z-score [5]: 1.34 | z-score [6]: -0.594 (inactive) | composite z-score [7]: -0.284 | composite z-score [8]: -1.6 | composite z-score [9]: -0.337 | composite z-score [10]: -0.205 | composite z-score [11]: 1.75 | composite z-score [12]: -0.243 | composite z-score [13]: 0.375 | z-score [14]: -0.273 (inactive) | composite z-score [15]: -1.05 | composite z-score [16]: -1.14 | composite z-score [17]: -0.687 | composite z-score [18]: -0.955 | composite z-score [19]: -1.44 | composite z-score [20]: -0.545

CC(C)C[C@H]1NC(=O)C([C@@H](C)OCc2ccccc2)NC(=O)[C@@]23C(=O)N[C@@H](Cc4ccccc4)C2[C@H](C)[C@@]2(C)O[C@H]2C3/C=C/C/C=C\CNC1=O (stereo not given in full)
composite z-score [1]: 1.55 | z-score [2]: -0.099 (inactive) | z-score [3]: -1.21 (inactive) | z-score [4]: 0.206 (inactive) | composite z-score [5]: 2.01 | z-score [6]: -0.281 (inactive) | composite z-score [7]: 0.039 | composite z-score [8]: 0.697 | composite z-score [9]: 1.1 | composite z-score [10]: 0.138 | composite z-score [11]: 0.884 | composite z-score [12]: -0.261 | composite z-score [13]: -0.493 | z-score [14]: -0.138 (inactive) | composite z-score [15]: 1.03 | composite z-score [16]: 1.12 | composite z-score [17]: 0.583 | composite z-score [18]: 1.47 | composite z-score [19]: 0.917 | composite z-score [20]: 1.24

CN(C)CCCNC(=O)[C@@H]1c2ccccc2C(=O)N(Cc2ccccc2C(F)(F)F)[C@H]1c1ccc(CO)cc1
composite z-score [1]: 0.986 | z-score [2]: 0.0389 (inactive) | z-score [3]: -1.28 (inactive) | z-score [4]: -0.461 (inactive) | composite z-score [5]: 0.767 | z-score [6]: 1.53 (inactive) | composite z-score [7]: 0.0518 | composite z-score [8]: -0.396 | composite z-score [9]: -0.704 | composite z-score [10]: -0.213 | composite z-score [11]: -0.722 | composite z-score [12]: 0.908 | composite z-score [13]: 0.706 | z-score [14]: 0.0896 (inactive) | composite z-score [15]: -0.728 | composite z-score [16]: 0.355 | composite z-score [17]: -0.899 | composite z-score [18]: -0.58 | composite z-score [19]: -0.759 | composite z-score [20]: 0.764

Cc1ccc(S[C@]2(C(=O)NC(C)C)CC(=O)N(C3CCCCC3)[C@@H]2c2ccc(CO)cc2I)cc1
composite z-score [1]: 1.54 | z-score [2]: -1.15 (inactive) | z-score [3]: 0.145 (inactive) | z-score [4]: 2.68 (inactive) | composite z-score [5]: 2.84 | z-score [6]: -0.317 (inactive) | composite z-score [7]: -0.0977 | composite z-score [8]: 0.7 | composite z-score [9]: 0.884 | composite z-score [10]: 0.0203 | composite z-score [11]: 1.16 | composite z-score [12]: 0.763 | composite z-score [13]: 0.547 | z-score [14]: -0.504 (inactive) | composite z-score [15]: 0.612 | composite z-score [16]: 0.621 | composite z-score [17]: -0.242 | composite z-score [18]: 1.19 | composite z-score [19]: 0.205 | composite z-score [20]: 0.0441

COCCOC(=O)N1C(=O)[C@@]2(c3cc(C#CCNC(N)=O)ccc31)[C@H](C(=O)Nc1nc3ccccc3s1)[C@H]1C(=O)O[C@H](c3ccccc3)[C@H](c3ccccc3)N1[C@@H]2c1ccccc1OCCO
composite z-score [1]: 1.56 | z-score [2]: 0.236 (inactive) | z-score [3]: 1.81 (inactive) | z-score [4]: 3.17 (inactive) | composite z-score [5]: 1.11 | z-score [6]: 1.17 (inactive) | composite z-score [7]: 0.146 | composite z-score [8]: 1.14 | composite z-score [9]: 0.907 | composite z-score [10]: 0.359 | composite z-score [11]: 0.678 | composite z-score [12]: 0.376 | composite z-score [13]: 0.812 | z-score [14]: -0.549 (inactive) | composite z-score [15]: 1.38 | composite z-score [16]: 0.392 | composite z-score [17]: 0.597 | composite z-score [18]: 1.05 | composite z-score [19]: 0.397 | composite z-score [20]: 1.22

CCCNC(=O)[C@@]1(Sc2ccc(C)cc2)CC(=O)N(Cc2ccccc2Cl)[C@@H]1c1ccc(CO)cc1I
composite z-score [1]: 0.16 | z-score [2]: -1.17 (inactive) | z-score [3]: -3.81 (inactive) | z-score [4]: 1.82 (inactive) | composite z-score [5]: 2.08 | z-score [6]: 0.545 (inactive) | composite z-score [7]: 0.328 | composite z-score [8]: -1.24 | composite z-score [9]: -0.502 | composite z-score [10]: -0.267 | composite z-score [11]: 0.958 | composite z-score [12]: 0.147 | composite z-score [13]: 0.864 | z-score [14]: -0.766 (inactive) | composite z-score [15]: -0.87 | composite z-score [16]: -0.51 | composite z-score [17]: -1.49 | composite z-score [18]: -1.14 | composite z-score [19]: -1.54 | composite z-score [20]: 0.472

O=C(O)[C@H](Cc1ccccc1)n1cc(C2(O)CCCCC2)nn1
composite z-score [1]: 0.499 | z-score [2]: -0.418 (inactive) | z-score [3]: 0.255 (inactive) | z-score [4]: -0.444 (inactive) | composite z-score [5]: 1.71 | z-score [6]: -1.15 (inactive) | composite z-score [7]: -0.137 | composite z-score [8]: 0.392 | composite z-score [9]: 0.541 | composite z-score [10]: -0.0211 | composite z-score [11]: -0.0685 | composite z-score [12]: -0.201 | composite z-score [13]: -0.518 | z-score [14]: -0.358 (inactive) | composite z-score [15]: 0.193 | composite z-score [16]: 0.938 | composite z-score [17]: 0.213 | composite z-score [18]: 0.343 | composite z-score [19]: 0.196 | composite z-score [20]: -0.0247
